# Tests used:
# Test in all cases: DAPPL (digital affinity profiling via proximity ligation, sequencing); 10 mM Tris-HCl pH 7.5, 50 mM NaCl, 1 mM DTT, 4% glycerol, room temperature, 30 min; GST-TFs on glutathione beads, 16-mer random dsDNA library, 0.1% formaldehyde crosslink after washing; high values mean tight binding
# Conditions in all cases: protein: recombinant; tags: N-terminal GST; dsDNA, one strand shown
# ELK1 = target: T1, ELK1 (Homo sapiens, UniProt P19419 1-428)
# T1 sequence: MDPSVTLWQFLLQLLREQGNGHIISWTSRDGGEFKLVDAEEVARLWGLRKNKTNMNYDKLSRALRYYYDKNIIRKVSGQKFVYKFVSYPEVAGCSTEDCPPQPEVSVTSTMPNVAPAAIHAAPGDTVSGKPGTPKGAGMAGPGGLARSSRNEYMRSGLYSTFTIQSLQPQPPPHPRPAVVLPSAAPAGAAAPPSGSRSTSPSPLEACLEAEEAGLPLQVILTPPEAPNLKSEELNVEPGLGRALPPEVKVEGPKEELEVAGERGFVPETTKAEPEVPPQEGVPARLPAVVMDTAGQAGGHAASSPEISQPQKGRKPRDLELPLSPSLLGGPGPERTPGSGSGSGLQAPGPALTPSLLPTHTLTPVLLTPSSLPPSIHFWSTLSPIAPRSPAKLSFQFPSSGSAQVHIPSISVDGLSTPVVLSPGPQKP
# In short: (§1)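 Binding signal is each hexamer's read frequency for a factor divided by its frequency in the tag-only sample. The factors were GST-fused human transcription factors from yeast, captured on glutathione beads, DNA-barcoded and pooled with that sample. Pools were incubated with 200 nmole of a random double-stranded 16-mer DNA library in Tris/NaCl/DTT/glycerol buffer at room temperature for 30 min, then washed, crosslinked with 0.1% formaldehyde, proximity-ligated with BsaI/T4 ligase (1 h, 37 °C), PCR-amplified and sequenced on an Illumina NextSeq500.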
# GABPA = target: T2, GABPA (Homo sapiens, UniProt Q06546 1-454)
# T2 sequence: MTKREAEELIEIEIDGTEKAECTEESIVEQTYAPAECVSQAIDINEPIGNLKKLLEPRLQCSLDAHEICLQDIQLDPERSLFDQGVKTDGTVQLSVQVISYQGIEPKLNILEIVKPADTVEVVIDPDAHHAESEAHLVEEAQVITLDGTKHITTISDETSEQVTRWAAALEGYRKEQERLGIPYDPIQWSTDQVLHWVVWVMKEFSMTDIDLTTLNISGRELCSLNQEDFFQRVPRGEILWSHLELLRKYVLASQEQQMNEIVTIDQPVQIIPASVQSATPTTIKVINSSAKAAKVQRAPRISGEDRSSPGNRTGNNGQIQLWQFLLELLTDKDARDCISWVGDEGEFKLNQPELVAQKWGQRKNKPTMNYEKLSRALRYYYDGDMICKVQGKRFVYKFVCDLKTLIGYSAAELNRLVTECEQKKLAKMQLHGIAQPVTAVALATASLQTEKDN
# In short: as §1
# ERG = target: T3, ERG (Homo sapiens, UniProt P11308 1-479)
# T3 sequence: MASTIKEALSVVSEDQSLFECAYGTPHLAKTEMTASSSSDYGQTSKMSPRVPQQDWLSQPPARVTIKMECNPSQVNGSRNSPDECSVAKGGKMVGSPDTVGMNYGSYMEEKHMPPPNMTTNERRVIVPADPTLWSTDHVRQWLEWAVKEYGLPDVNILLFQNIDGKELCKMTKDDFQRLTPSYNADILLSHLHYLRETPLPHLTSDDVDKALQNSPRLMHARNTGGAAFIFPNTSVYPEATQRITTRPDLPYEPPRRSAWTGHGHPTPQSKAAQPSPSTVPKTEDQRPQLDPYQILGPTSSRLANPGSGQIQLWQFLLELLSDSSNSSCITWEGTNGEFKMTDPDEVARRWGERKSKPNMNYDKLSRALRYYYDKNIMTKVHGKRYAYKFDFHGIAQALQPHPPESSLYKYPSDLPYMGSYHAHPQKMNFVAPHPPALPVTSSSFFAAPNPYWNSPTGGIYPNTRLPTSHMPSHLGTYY
# In short: as §1
# ELF1 = ELF1 (Homo sapiens, UniProt P32519 1-619)
# In short: as §1
# SPI1 = SPI1 (Homo sapiens, UniProt P17947 1-270)
# In short: as §1
# SPIB = SPIB (Homo sapiens, UniProt Q01892 1-262)
# In short: as §1
# ETV5 = ETV5 (Homo sapiens, UniProt P41161 1-510)
# In short: as §1
# ELF4 = ELF4 (Homo sapiens, UniProt Q99607 1-663)
# In short: as §1
# ELK4 = target: T4, ELK4 (Homo sapiens, UniProt P28324-2 1-405)
# T4 sequence: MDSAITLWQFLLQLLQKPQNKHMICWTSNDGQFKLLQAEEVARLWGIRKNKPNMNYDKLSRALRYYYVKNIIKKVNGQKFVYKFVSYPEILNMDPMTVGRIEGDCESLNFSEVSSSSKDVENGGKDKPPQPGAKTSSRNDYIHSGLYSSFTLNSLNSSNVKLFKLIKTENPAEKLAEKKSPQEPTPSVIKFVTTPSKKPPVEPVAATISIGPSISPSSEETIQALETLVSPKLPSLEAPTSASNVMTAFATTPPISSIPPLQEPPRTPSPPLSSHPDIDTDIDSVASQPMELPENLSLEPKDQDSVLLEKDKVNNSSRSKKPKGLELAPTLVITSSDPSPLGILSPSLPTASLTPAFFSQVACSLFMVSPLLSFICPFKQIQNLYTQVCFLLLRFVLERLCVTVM
# In short: as §1
# ELF3 = target: T5, ELF3 (Homo sapiens, UniProt P78545 1-371)
# T5 sequence: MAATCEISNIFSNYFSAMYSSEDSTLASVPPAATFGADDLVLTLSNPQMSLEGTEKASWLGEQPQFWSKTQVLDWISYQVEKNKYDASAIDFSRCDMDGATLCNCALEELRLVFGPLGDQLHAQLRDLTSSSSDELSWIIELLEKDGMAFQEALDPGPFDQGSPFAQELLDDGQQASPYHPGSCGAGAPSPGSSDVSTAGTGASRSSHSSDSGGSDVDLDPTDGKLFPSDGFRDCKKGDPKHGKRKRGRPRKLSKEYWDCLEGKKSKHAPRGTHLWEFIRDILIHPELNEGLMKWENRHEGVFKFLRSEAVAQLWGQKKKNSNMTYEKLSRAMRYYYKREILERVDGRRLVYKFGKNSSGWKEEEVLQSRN
# In short: as §1
# ERF = target: T6, ERF (Homo sapiens, UniProt P50548 1-548)
# T6 sequence: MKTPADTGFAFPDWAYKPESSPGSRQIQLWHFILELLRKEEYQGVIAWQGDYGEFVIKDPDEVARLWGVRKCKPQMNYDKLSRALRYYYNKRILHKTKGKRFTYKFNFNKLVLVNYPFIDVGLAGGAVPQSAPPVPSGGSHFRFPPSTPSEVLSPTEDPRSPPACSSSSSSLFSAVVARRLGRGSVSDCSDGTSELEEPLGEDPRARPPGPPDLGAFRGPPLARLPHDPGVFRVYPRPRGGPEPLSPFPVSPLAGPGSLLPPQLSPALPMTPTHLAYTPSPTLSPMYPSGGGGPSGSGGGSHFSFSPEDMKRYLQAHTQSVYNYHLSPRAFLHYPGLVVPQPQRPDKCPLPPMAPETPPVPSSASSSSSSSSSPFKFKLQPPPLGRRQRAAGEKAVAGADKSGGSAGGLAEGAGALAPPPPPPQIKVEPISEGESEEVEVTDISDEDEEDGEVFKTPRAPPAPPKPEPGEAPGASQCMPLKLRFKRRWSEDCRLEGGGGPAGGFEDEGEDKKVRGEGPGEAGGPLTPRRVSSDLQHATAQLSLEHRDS
# In short: as §1
# ETV3L = target: T7, ETV3L (Homo sapiens, UniProt Q6ZN32 1-361)
# T7 sequence: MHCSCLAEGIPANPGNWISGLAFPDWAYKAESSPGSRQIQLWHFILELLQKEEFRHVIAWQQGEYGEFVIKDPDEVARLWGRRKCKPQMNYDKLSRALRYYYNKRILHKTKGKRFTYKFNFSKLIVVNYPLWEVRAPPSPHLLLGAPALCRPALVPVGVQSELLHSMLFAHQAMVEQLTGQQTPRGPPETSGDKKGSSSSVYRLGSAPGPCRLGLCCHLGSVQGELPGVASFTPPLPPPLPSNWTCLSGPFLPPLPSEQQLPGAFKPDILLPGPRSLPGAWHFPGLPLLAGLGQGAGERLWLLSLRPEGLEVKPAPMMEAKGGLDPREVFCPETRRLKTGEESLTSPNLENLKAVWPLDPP
# In short: as §1
# ETS2 = target: T8, ETS2 (Homo sapiens, UniProt P15036 1-469)
# T8 sequence: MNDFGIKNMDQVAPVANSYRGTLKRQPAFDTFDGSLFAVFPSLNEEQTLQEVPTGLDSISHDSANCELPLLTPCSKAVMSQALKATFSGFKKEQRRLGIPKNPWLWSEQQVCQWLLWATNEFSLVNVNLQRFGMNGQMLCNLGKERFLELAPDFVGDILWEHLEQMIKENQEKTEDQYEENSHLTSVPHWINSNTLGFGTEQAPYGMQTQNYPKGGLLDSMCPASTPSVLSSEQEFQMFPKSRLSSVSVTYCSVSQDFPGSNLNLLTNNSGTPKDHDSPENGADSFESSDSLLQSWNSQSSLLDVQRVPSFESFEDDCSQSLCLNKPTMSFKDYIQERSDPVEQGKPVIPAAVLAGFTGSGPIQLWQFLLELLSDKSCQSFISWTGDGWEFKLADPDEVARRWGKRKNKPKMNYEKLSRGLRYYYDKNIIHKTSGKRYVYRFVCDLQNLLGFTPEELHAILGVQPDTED
# In short: as §1
# ETV7 = target: T9, ETV7 (Homo sapiens, UniProt Q9Y603 1-341)
# T9 sequence: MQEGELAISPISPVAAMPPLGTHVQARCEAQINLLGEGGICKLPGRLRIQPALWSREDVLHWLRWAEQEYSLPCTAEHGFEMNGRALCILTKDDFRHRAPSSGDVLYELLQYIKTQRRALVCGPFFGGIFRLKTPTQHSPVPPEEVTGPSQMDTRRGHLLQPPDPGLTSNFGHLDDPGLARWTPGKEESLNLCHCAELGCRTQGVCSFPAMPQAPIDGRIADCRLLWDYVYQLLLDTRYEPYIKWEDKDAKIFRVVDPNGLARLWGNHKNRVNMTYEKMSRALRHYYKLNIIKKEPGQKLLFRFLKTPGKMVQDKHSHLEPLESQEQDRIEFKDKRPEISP
# In short: as §1
# ETV3 = target: T10, ETV3 (Homo sapiens, UniProt P41162-2 1-143)
# T10 sequence: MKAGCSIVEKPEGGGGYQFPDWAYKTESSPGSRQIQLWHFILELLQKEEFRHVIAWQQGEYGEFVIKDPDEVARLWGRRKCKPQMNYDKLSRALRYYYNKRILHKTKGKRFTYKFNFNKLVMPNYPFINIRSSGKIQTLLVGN
# In short: as §1
# ETV6 = ETV6 (Homo sapiens, UniProt P41212 1-452)
# In short: as §1
# ETV6, sequence (P41212 whole entry): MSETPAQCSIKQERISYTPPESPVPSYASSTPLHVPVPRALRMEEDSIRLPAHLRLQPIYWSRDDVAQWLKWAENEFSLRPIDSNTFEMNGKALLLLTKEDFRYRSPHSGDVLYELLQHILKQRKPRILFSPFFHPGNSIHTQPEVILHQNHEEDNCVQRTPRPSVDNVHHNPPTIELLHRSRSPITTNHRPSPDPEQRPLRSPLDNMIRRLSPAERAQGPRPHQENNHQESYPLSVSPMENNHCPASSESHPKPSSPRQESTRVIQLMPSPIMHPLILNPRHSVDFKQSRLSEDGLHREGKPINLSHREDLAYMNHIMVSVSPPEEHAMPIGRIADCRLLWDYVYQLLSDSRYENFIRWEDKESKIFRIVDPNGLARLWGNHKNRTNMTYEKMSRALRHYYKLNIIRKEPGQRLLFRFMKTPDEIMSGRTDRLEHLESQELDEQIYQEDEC
# ETV5, sequence (P41161 whole entry): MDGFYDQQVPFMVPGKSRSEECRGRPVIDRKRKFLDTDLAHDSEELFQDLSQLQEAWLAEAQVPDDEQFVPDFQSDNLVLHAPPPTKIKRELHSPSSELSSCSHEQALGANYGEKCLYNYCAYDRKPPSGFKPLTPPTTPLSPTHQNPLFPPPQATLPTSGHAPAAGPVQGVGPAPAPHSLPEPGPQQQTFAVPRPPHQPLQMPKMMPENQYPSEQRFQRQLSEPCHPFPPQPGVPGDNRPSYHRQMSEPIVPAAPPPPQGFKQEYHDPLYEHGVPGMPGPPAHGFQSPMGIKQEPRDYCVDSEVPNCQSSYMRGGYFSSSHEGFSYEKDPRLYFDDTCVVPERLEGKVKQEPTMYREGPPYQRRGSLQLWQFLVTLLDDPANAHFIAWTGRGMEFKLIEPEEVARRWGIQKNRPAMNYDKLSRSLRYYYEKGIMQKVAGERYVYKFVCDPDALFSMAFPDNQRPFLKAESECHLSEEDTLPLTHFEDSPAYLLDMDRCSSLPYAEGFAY
# SPIB, sequence (Q01892 whole entry): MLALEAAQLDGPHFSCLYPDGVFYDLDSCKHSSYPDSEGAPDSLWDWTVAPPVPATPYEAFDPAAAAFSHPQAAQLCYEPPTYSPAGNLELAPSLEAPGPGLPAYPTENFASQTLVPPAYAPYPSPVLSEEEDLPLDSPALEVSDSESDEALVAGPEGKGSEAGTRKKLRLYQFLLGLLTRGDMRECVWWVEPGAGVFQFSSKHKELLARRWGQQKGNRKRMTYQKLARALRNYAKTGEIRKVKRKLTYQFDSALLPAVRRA
# ELF4, sequence (Q99607 whole entry): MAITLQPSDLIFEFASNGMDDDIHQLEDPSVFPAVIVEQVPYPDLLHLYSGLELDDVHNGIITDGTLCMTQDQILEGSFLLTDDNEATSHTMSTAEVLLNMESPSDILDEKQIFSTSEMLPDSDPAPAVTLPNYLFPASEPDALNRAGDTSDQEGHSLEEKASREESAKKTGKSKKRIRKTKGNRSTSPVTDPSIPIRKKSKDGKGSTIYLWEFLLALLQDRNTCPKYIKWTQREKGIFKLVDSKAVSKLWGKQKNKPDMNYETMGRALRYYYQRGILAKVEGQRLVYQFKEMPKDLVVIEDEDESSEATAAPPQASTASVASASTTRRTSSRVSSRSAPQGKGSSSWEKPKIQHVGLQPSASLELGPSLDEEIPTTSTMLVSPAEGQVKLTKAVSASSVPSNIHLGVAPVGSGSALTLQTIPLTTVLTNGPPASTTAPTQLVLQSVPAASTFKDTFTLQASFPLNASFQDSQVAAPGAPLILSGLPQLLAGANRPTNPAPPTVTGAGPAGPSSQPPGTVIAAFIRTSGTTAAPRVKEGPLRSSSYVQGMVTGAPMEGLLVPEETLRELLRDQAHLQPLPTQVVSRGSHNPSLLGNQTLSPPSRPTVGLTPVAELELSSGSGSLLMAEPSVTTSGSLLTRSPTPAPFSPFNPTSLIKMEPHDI
# ELF1, sequence (P32519 whole entry): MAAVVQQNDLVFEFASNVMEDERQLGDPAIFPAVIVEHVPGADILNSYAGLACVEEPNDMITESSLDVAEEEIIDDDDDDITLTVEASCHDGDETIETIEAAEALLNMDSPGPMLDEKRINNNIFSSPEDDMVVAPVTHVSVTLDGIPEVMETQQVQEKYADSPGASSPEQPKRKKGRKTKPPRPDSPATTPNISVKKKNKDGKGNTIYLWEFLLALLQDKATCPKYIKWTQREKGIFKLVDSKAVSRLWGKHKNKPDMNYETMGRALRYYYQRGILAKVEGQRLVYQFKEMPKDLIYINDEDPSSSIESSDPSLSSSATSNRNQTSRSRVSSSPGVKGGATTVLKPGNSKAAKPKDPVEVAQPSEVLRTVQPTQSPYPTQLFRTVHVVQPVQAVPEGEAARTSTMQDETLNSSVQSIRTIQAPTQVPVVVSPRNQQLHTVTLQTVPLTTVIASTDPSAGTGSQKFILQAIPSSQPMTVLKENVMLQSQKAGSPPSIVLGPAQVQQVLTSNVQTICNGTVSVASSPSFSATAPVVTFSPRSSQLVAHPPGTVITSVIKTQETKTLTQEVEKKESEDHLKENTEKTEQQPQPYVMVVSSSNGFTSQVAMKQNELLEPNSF
sequence,measurement,setting,value
ACTGGT,binding signal,ELK1,"1.06 fold enrichment (6-mer frequency, TF over GST control)"
same,binding signal,GABPA,"1.08 fold enrichment (6-mer frequency, TF over GST control)"
same,binding signal,ERG,"1.07 fold enrichment (6-mer frequency, TF over GST control)"
same,binding signal,ELF1,"1.13 fold enrichment (6-mer frequency, TF over GST control)"
same,binding signal,SPI1,"1.1 fold enrichment (6-mer frequency, TF over GST control)"
same,binding signal,SPIB,"1.08 fold enrichment (6-mer frequency, TF over GST control)"
same,binding signal,ETV5,"1.02 fold enrichment (6-mer frequency, TF over GST control)"
same,binding signal,ELF4,"1.07 fold enrichment (6-mer frequency, TF over GST control)"
same,binding signal,ELK4,"1.06 fold enrichment (6-mer frequency, TF over GST control)"
same,binding signal,ELF3,"1.06 fold enrichment (6-mer frequency, TF over GST control)"
same,binding signal,ERF,"1.03 fold enrichment (6-mer frequency, TF over GST control)"
same,binding signal,ETV3L,"1.07 fold enrichment (6-mer frequency, TF over GST control)"
same,binding signal,ETS2,"1.03 fold enrichment (6-mer frequency, TF over GST control)"
same,binding signal,ETV7,"1.05 fold enrichment (6-mer frequency, TF over GST control)"
same,binding signal,ETV3,"1.06 fold enrichment (6-mer frequency, TF over GST control)"
same,binding signal,ETV6,"1.08 fold enrichment (6-mer frequency, TF over GST control)"

# From paper PMC7862700, “An all-to-all approach to the identification of sequence-specific readers for epigenetic DNA modifications on cytosine”
